The list is not random: actives were taken first. Their share in the collection is about 19%.
Shiga toxin inh: Shiga toxin inhibition; Vero cells, Shiga toxin protein synthesis inhibition reporter; inhibition, % at 38.7 µM; actives 9.2% (n = 290,000); in the data active = inhibition mostly above about 28%, no sharp cut-off; inactive = mostly below about 43%; note: 0% is about no effect
Pf growth 48h: inhibits P. falciparum growth in the first generation, 48 h; P. falciparum luciferase growth in erythrocytes, 48 h; Potency, µM (top dose mostly 28.7 µM), without a hit: at the highest dose activity change, negative = inhibition, most hits filed as inhibitors; actives 5.9% (n = 310,000); AID 504832; note: potency is the fitted concentration of half-maximal effect; % is set by controls: 0 for no effect and ±100 for the full control effect
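Read-out is firefly luciferase luminescence from an integrated reporter in P. falciparum, so falling signal marks reduced parasite growth. Infected erythrocytes were at 2% hematocrit and 0.1% parasitemia (final) in Albumax-supplemented RPMI 1640.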
CHX counter: counter-screen hit for Shiga toxin inhibitors, cycloheximide; cell reporter, cycloheximide protein synthesis inhibition counterscreen; max response, %; AID 2314; actives 12% (n = 300,000); in the data active = max response mostly above about 13%, no sharp cut-off; inactive = mostly below about 14%; note: read at 38.3 µM for the half of the compounds with a filed dose; 0% is about no effect
Pf growth 96h: P. falciparum growth inhibition at 96 hours | actives 6.9% (n = 320,000) | Potency, µM (titrated, usually from 28.7 µM), without a hit: at the top dose activity change, negative = inhibition, hits mostly inhibitors | P. falciparum luciferase reporter growth, 96 h; note: potency is the fitted concentration of half-maximal effect; % is set by controls: 0 for no effect and ±100 for the full control effect
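Erythrocytes infected with luciferase-expressing P. falciparum were dispensed at 2% hematocrit and 0.05% parasitemia (final), then incubated with compounds 96 hours at 37 C in 5% CO2. Luminescence after detection reagent addition reported growth.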
Marburg entry inh: blocks Marburg virus binding to or entry into cells. Marburg virus pseudotyped entry inhibition, cell reporter. Potency, µM (highest dose often 37.8 µM), without a hit: at the highest dose activity change, negative = inhibition, usual class: inhibitors. actives 1.8% (n = 300,000); calls by dose curve; tested in HEK293 cells; note: potency is the fitted concentration of half-maximal effect; % is set by controls: 0 for no effect and ±100 for the full control effect
Lassa entry inh: inhibitors of Lassa virus binding or cell entry; Lassa virus pseudotype entry inhibition, cell reporter; Potency, µM (titrated, usually from 37.9 µM), for inactives: top-dose activity change, negative = inhibition, most hits filed as inhibitors; actives 1.2% (n = 300,000); AID 540256; calls by dose curve; tested in HEK293 cells; note: potency is the fitted concentration of half-maximal effect; % is set by controls: 0 for no effect and ±100 for the full control effect; nearly all actives have a fitted effect of over 50% in size
An asterisk follows results filed as active; i = inactive; ? = inconclusive; / = not tested or not shown; ! = a repeat was not active; [ ] = remark or other dose. Unless noted, calls come from the whole dose curve; as a rule, active = well fitted inhibition curve with a large enough effect; inconclusive = small, poorly fitted or top-dose-only effect, or another doubt; inactive = no such curve, though single readings can be large or run the other way.

SMILES	Shiga toxin inh	Pf growth 48h	CHX counter	Pf growth 96h	Marburg entry inh	Lassa entry inh
Cn1c(=N)n(CC(=O)c2ccccc2)c2ccccc21	24	264%	23*	i	2µM*	7.1µM*
COc1ccc(C(=O)Nc2ccccn2)cc1	9	-2%	-4	7%	18%[46.1 µM]	13%
N#Cc1cc2c(N)c(C(=O)Nc3ccccc3)sc2nc1N	90*	10%	36*	44%	2%	/
Cc1cc(=O)oc2cc(OCC(=O)N3CCN(Cc4ccccc4)CC3)ccc12	/	/	/	/	-14%	-17%
COC(=O)c1ccc(C2CC(=O)NC3=C2C(=O)CCC3)cc1 (stereo not drawn)	-7	50%	-1	?	4%	-2%
Cc1ccc(S(=O)(=O)CCC(=O)Nc2nc(C(C)(C)C)cs2)cc1	5	6%	1	30%	/	/
COc1ccc(C(=O)CN2C(=O)COc3ccccc32)cc1	34	23%	10	0%	-2%[46.1 µM]	18%[46.1 µM]
CNCCOc1ccccc1-c1ccccc1	-6	/	19	-15%	-21%	-5%
COc1ccc(N2CCN(CCNC(=O)c3ccc4nc5ccccc5c(=O)n4c3)CC2)cc1	-2	?	9	49%	/	/
Fc1ccc(Nc2nc(N3CCOCC3)nc(N3CCOCC3)n2)cc1	-2	-14%	-11	13µM*	7.1µM*	?
CCOC(=O)c1cccc(-c2ccc(C=O)o2)c1	116*	8%	47*	?	?	14%
CC(C)(C)C(=O)NC(=S)Nc1ccccc1F	40	34%	26*	0%	16%	1%
Cc1ccc(-c2nnc(Nc3ccc(S(N)(=O)=O)cc3)c3ccccc23)cc1S(=O)(=O)N1CCCCC1	/	/	/	/	/	-8%[46.1 µM]
CN(C)c1ccc(NC(=S)c2ccc3ccccc3n2)cc1	113*	104%	32*	147%	/	/
CCOC(=O)C1=C(C)Nc2ncnn2C1c1cccnc1 (stereo not drawn)	17	-11%	2	-13%	-2%	-2%
Cc1cc(C)cc(NCc2cc3c(cc2[N+](=O)[O-])OCO3)c1	17	-26%	1	?	-11%	4%
CCOc1ccc(-n2c(=O)c3c4c(sc3n(CC(=O)NCC3CCCO3)c2=O)CCCC4)cc1 (stereo not drawn)	-16	-15%	-2	?	/	/
CC/C(C)=N/N1C(=O)c2ccccc2NC1(C)CC (stereo not drawn)	77*	5%	30*	21%	?	-2%
CCO[C@@H]1OC(C(=O)N2CCN(C)CC2)=C[C@H](C2CCCCC2)[C@H]1CCCO	-10	-2%	-4	-20%	/	/
O=C(CCc1nc2ccccc2s1)Nc1cccnc1	13	6%	18	-4%	5%[46.1 µM]	-14%[46.1 µM]
Clc1ccccc1Nc1ncnc(-n2cccc2)n1	131*	85%	62*	91%	14%	?
CC(C)Sc1ncnc2c1oc1ccccc12	85*	-3%	32*	19%	18%	11%
CNc1ccccc(-c2ccc3ccccc3n2)c1=O	52*	278%	59*	431%	?	?
CNC(=S)N/N=C/c1cccc(OCc2ccccc2F)c1	52*	-16%	27*	20%	?	4µM*
CC(NC(=O)c1ccc2c(=O)n3c(nc2c1)CCC3)c1ccc(S(N)(=O)=O)cc1 (stereo not drawn)	/	8%	/	18%	?	-1%
SMILES	Shiga toxin inh	Pf growth 48h	CHX counter	Pf growth 96h	Marburg entry inh	Lassa entry inh
Nc1nc(NCCO)nc(NC2CCCCC2)c1[N+](=O)[O-]	-6	/	0	5.2µM*	14%[46.1 µM]	?
O=C(NC1CCCCC1)c1cc(-c2cccc(Cl)c2)on1	39*	106%	27*	?	14%[46.1 µM]	-20%
CC(=O)c1ccc(OCc2cc(C(=O)N3CCC(Oc4ccccc4C)CC3)no2)cc1	143*	?	90*	?	/	/
CCn1c(SCC(=O)Nc2nc3c(s2)CCCC3)nnc1-c1ccccc1	12	2.1µM*	-4	13%	-7%	-29%[14.3 µM]
CCN(CC)C(=S)SCC(=O)c1ccc(Br)cc1	167*	61%	107*	8%	-11%	?
O=C1Nc2ccccc2N=C(c2ccccc2)C1N1CCOCC1 (stereo not drawn)	6	15%	3	-13%	-4%	-3%
Cc1ccc([N+](=O)[O-])cc1N(CC(=O)N1CCCCC1)S(C)(=O)=O	-9	2%[5.75 µM]	-3	38%	-9%[46.1 µM]	-1%
O=C(NCc1ccc2c(c1)OCO2)C1CCC(CNc2c(N3CCCCC3)c(=O)c2=O)CC1 (stereo not drawn)	-8	?	-7	?	-1%	/
Cc1cc(NC(=O)CSc2nc(C(C)(C)C)nc3ccccc23)no1	-37	-9%	7	?	/	/
S=C(NCCOCCOCCNC(=S)Nc1ccccc1)Nc1ccccc1	14	6.6µM*	-4	-1%	-29%[46.1 µM]	-15%
Fc1ccc2c(c1)C(c1ccncc1)=NNC(c1ccccc1)=N2	72*	?	62*	?	?	-4%
Cc1ccsc1/C=N/NC(=O)c1ccc(Cn2cc(Br)cn2)o1	37	?	13	?	-7%	?
O=C(Nc1ccc(OC(=O)c2ccccc2)c(-c2nc3ccccc3s2)c1)c1ccccc1	12	33%	-2	24%	-27%	-12%
CCn1cc([N+](=O)[O-])c(C(=O)N2N=C(c3ccc(O)c(OC)c3)CC2c2ccccc2O)n1 (stereo not drawn)	27	?	17	15µM*	?	?
S=c1[nH]c(-c2ccccc2)cn1/N=C/c1cccs1	45*	?	32*	12µM*	18%[46.1 µM]	9%[46.1 µM]
COc1cc(C(=O)NNC2=NC(C)(C)Cc3cc(C)c(C)cc32)cc(OC)c1OC	-12	10%	-4	-21%	-12%	-6%
Nc1nc(SCc2ccc(Cl)cc2Cl)nc2nc3c(cc12)CCCC3	-8	8.3µM*	-5	13µM*	?	?
Cc1cccc(C(=O)NCCc2ccccc2)c1	88*	/	61*	?	?	?
N#Cc1c(N)c(C#N)c(-c2ccc3c(c2)OCO3)c2c1CCCC2	11	?	-1	?	-5%	-14%
O=C(CCSc1ccc(Cl)cc1)NC1CCCC1	-2	25%	-1	5.9µM*	/	/
